Experiment [1] can be described thus: NCI Yeast Anticancer Drug Screen. Data for the rad50 strain (AID 155).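 Note: 0% = growth of vehicle-only cultures of the same strain.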 The settings on record: S. cerevisiae rad50 strain growth inhibition, stronger effect = higher value. The gist of the method: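 Readout: growth inhibition relative to vehicle-treated cultures. Compound exposure was carried out in a genetically defined yeast strain deficient in DNA damage repair.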
Experiment [2] in a line: NCI Yeast Anticancer Drug Screen. Data for the mec2-1 strain (AID 157). The settings on record: S. cerevisiae mec2-1 strain, stronger effect = higher value. The gist of the method:
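Each compound was tested on mec2-1 yeast, a strain altered in DNA damage repair or cell cycle control. Growth inhibition is reported relative to vehicle.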

Experiment [3] can be described thus: NCI Yeast Anticancer Drug Screen. Data for the sgs1 mgt1 strain (AID 161).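 Note: 0% = growth of cultures given vehicle only.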 The following applies: S. cerevisiae sgs1 mgt1 strain, stronger effect = higher value. The gist of the method:
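Genetically altered yeast, compound exposure, growth inhibition relative to vehicle.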

A short description of experiment [4]: NCI Yeast Anticancer Drug Screen. Data for the cln2 rad14 strain (AID 165).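 Note: 0% = growth equal to vehicle treated cultures.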 The settings on record: S. cerevisiae cln2 rad14 strain, stronger effect = higher value. In short, it runs like this:
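Test compounds were added to cln2 rad14 yeast cultures; inhibition of growth was then determined by comparison with vehicle treatment.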

Experiment [5] can be described thus: NCI Yeast Anticancer Drug Screen. Data for the bub3 strain (AID 167). The following applies: S. cerevisiae bub3 mutant strain, stronger effect = higher value. In short, it runs like this:
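Readout: yeast growth inhibition, expressed relative to vehicle-only wells. The test organism is a mutant strain from a panel with lesions in DNA repair or checkpoint genes.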

Experiment [6] is described as follows: NCI Yeast Anticancer Drug Screen. Data for the mlh1 rad18 strain (AID 175). The settings on record: S. cerevisiae mlh1 rad18 strain growth inhibition, stronger effect = higher value. In short, it runs like this:
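Inhibition values reflect reduced growth of mutant yeast versus vehicle-treated controls following compound exposure; the mutations affect DNA damage repair.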

The mark [7] stands for this setting: at 5.0 µM (retest, dose inferred, filed as 0.5).
Where [8] appears, read: at 50.0 µM (retest, dose inferred, filed as 5.0).

The panel holds about 79,000 compounds, 15% with a hit somewhere; the sample as a whole holds those more often. Unmarked numbers belong to inactive results. The source made the active and inactive calls. Cut-off read from the data, not from the text of the source: active = growth inhibition above about 70%; inactive = the rest.

On to `O=C(c1ccccc1)N(c1ccccc1)c1ccc2ccccc2c1`, for which the growth inhibition was -3% in experiment [1] (setting [7]); 16% in experiment [1] (setting [8]); 5.8% in experiment [1] (at 50.0 µM); -3% in experiment [2] (setting [7]); 21% in experiment [2] (setting [8]); -6.1% in experiment [2] (at 50.0 µM). The growth inhibition in experiment [3] (setting [7]) is -5%; in experiment [3] (setting [8]), 77% (active); in experiment [3] (at 50.0 µM) it was 12%; in experiment [4] (setting [7]) it was -35%; in experiment [4] (setting [8]) it was 30%; in experiment [4] (at 50.0 µM), 12.3%. The growth inhibition in experiment [5] (setting [7]) is 13%; in experiment [5] (setting [8]) it was 67%; in experiment [5] (at 50.0 µM), 21.8%; in experiment [6] (setting [7]) it was -12%; in experiment [6] (setting [8]), 67%; in experiment [6] (at 50.0 µM), -1.8%.
As for `CCCNC(=S)N/N=C(/C)c1nccc2ccccc12`, the growth inhibition in experiment [1] (setting [7]) is 9%; in experiment [1] (setting [8]) it was 86% (active); in experiment [1] (at 50.0 µM), 38.1%; in experiment [2] (setting [7]), 4%; in experiment [2] (setting [8]), 98% (active); in experiment [2] (at 50.0 µM) it was 20.4%. Besides, the growth inhibition in experiment [3] (setting [7]) was 7%; in experiment [3] (setting [8]) it was 88% (active); in experiment [3] (at 50.0 µM), 70% (active); in experiment [4] (setting [7]), -8%; in experiment [4] (setting [8]) it was 7%; in experiment [4] (at 50.0 µM), 17.9%. Besides, the growth inhibition is 0% in experiment [5] (setting [7]); 78% (active) in experiment [5] (setting [8]); 14.8% in experiment [5] (at 50.0 µM); 3% in experiment [6] (setting [7]); 93% (active) in experiment [6] (setting [8]); 29.4% in experiment [6] (at 50.0 µM).
Take `CCc1ccc2ccc3ccc(CC)nc3c2n1`: the growth inhibition was 74% (active) in experiment [1] (setting [7]); 96% (active) in experiment [1] (setting [8]); 96.9% (active) in experiment [1] (at 50.0 µM); 85% (active) in experiment [2] (setting [7]); 94% (active) in experiment [2] (setting [8]); 97.7% (active) in experiment [2] (at 50.0 µM). The growth inhibition is 86% (active) in experiment [3] (setting [7]); 96% (active) in experiment [3] (setting [8]); 97.8% (active) in experiment [3] (at 50.0 µM); 72% (active) in experiment [4] (setting [7]); 91% (active) in experiment [4] (setting [8]); 82.7% (active) in experiment [4] (at 50.0 µM). The growth inhibition in experiment [5] (setting [7]) was 95% (active); in experiment [5] (setting [8]), 97% (active); in experiment [5] (at 50.0 µM) it was 95.3% (active); in experiment [6] (setting [7]), 85% (active); in experiment [6] (setting [8]), 96% (active); in experiment [6] (at 50.0 µM), 97.7% (active).
Turning to `COc1ccc(Cc2nncc3ccccc23)cc1OC`, the growth inhibition is -4% in experiment [1] (setting [7]); 84% (active) in experiment [1] (setting [8]); 91.2% (active) in experiment [1] (at 50.0 µM); 1% in experiment [2] (setting [7]); 83% (active) in experiment [2] (setting [8]); 96.5% (active) in experiment [2] (at 50.0 µM). The growth inhibition is -3% in experiment [3] (setting [7]); 92% (active) in experiment [3] (setting [8]); 95.3% (active) in experiment [3] (at 50.0 µM); 1% in experiment [4] (setting [7]); 83% (active) in experiment [4] (setting [8]); 72.2% (active) in experiment [4] (at 50.0 µM). Moreover, the growth inhibition is 1% in experiment [5] (setting [7]); 90% (active) in experiment [5] (setting [8]); 96% (active) in experiment [5] (at 50.0 µM); -4% in experiment [6] (setting [7]); 93% (active) in experiment [6] (setting [8]); 95.7% (active) in experiment [6] (at 50.0 µM).
Take `Nc1nc(N)c2nc(CNc3ccc(C(=O)NC(CCC(=O)O)C(=O)O)cc3)ccc2n1` (configuration not stated): the growth inhibition was -2% in experiment [1] (setting [7]); -5% in experiment [1] (setting [8]); 16.3% in experiment [1] (at 50.0 µM); -25% in experiment [2] (setting [7]); 11% in experiment [2] (setting [8]); 64.2% in experiment [2] (at 50.0 µM). Moreover, the growth inhibition in experiment [3] (setting [7]) was 18%; in experiment [3] (setting [8]), 16%; in experiment [3] (at 50.0 µM) it was 0.1%; in experiment [4] (setting [7]), 9%; in experiment [4] (setting [8]) it was 21%; in experiment [4] (at 50.0 µM), -5.8%. Further, the growth inhibition in experiment [5] (setting [7]) was 7%; in experiment [5] (setting [8]), 3%; in experiment [5] (at 50.0 µM) it was -38.9%; in experiment [6] (setting [7]), -8%; in experiment [6] (setting [8]), 8%; in experiment [6] (at 50.0 µM), -20.7%.
With `O=[N+]([O-])c1cc(Br)cc2c1nc(NCCCO)c1ccccc12`, the growth inhibition in experiment [1] (setting [7]) was 42%; in experiment [1] (setting [8]), 93% (active); in experiment [1] (at 50.0 µM), 95.7% (active); in experiment [2] (setting [7]), 11%; in experiment [2] (setting [8]), 92% (active); in experiment [2] (at 50.0 µM), 96.4% (active). In addition, the growth inhibition is 43% in experiment [3] (setting [7]); 96% (active) in experiment [3] (setting [8]); 98.5% (active) in experiment [3] (at 50.0 µM); 33% in experiment [4] (setting [7]); 89% (active) in experiment [4] (setting [8]); 94.3% (active) in experiment [4] (at 50.0 µM). The growth inhibition in experiment [5] (setting [7]) was 12%; in experiment [5] (setting [8]) it was 96% (active); in experiment [5] (at 50.0 µM), 94.6% (active); in experiment [6] (setting [7]) it was 59%; in experiment [6] (setting [8]), 97% (active); in experiment [6] (at 50.0 µM), 98.8% (active).
Take `O=C(CN1CCCCC1)c1ccc(/C=C/c2ccc(Cl)cc2)cc1`: the growth inhibition is 7% in experiment [1] (setting [7]); 98% (active) in experiment [1] (setting [8]); 98.6% (active) in experiment [1] (at 50.0 µM); 4% in experiment [2] (setting [7]); 99% (active) in experiment [2] (setting [8]); 98.4% (active) in experiment [2] (at 50.0 µM). The growth inhibition in experiment [3] (setting [7]) was 12%; in experiment [3] (setting [8]), 98% (active); in experiment [3] (at 50.0 µM) it was 97.1% (active); in experiment [4] (setting [7]) it was -20%; in experiment [4] (setting [8]) it was 75% (active); in experiment [4] (at 50.0 µM) it was 97.5% (active). Further, the growth inhibition in experiment [5] (setting [7]) was -13%; in experiment [5] (setting [8]), 99% (active); in experiment [5] (at 50.0 µM) it was 96.8% (active); in experiment [6] (setting [7]), 21%; in experiment [6] (setting [8]), 99% (active); in experiment [6] (at 50.0 µM) it was 98.1% (active).
In the case of `CC(NNC(=S)N1CCCCCC1)c1cccnn1` (configuration not stated), the growth inhibition is 99% (active) in experiment [1] (setting [7]); 99% (active) in experiment [1] (setting [8]); 89% (active) in experiment [1] (at 50.0 µM); 98% (active) in experiment [2] (setting [7]); 99% (active) in experiment [2] (setting [8]); 93% (active) in experiment [2] (at 50.0 µM). In addition, the growth inhibition in experiment [3] (setting [7]) is 97% (active); in experiment [3] (setting [8]), 99% (active); in experiment [3] (at 50.0 µM), 89.2% (active); in experiment [4] (setting [7]) it was 98% (active); in experiment [4] (setting [8]), 99% (active); in experiment [4] (at 50.0 µM), 90.5% (active). For the same molecule, the growth inhibition in experiment [5] (setting [7]) was 98% (active); in experiment [5] (setting [8]), 99% (active); in experiment [5] (at 50.0 µM), 91.6% (active); in experiment [6] (setting [7]) it was 99% (active); in experiment [6] (setting [8]), 99% (active); in experiment [6] (at 50.0 µM), 85% (active).
`N=c1c2ccccc2cc2c3ccccc3ccn12`: the growth inhibition in experiment [1] (setting [7]) was 45%; in experiment [1] (setting [8]) it was 93% (active); in experiment [1] (at 50.0 µM) it was 97.3% (active); in experiment [2] (setting [7]), 47%; in experiment [2] (setting [8]), 97% (active); in experiment [2] (at 50.0 µM), 98% (active). Moreover, the growth inhibition in experiment [3] (setting [7]) is 56%; in experiment [3] (setting [8]), 95% (active); in experiment [3] (at 50.0 µM) it was 97.8% (active); in experiment [4] (setting [7]), 54%; in experiment [4] (setting [8]), 93% (active); in experiment [4] (at 50.0 µM), 86% (active). The growth inhibition in experiment [5] (setting [7]) was 57%; in experiment [5] (setting [8]), 95% (active); in experiment [5] (at 50.0 µM), 96.5% (active); in experiment [6] (setting [7]) it was 60%; in experiment [6] (setting [8]), 96% (active); in experiment [6] (at 50.0 µM), 96.1% (active).
